Sampled rows, rich in hits. Any-hit rate of the full collection: about 11%.
IMPase Li inh: qHTS Assay for Identifying the Cell-Membrane Permeable IMPase Inhibitors: Potentiation with Lithium. AID 1457, 2008. CHO-M1 cells, IP1 TR-FRET (IP-One), carbachol + lithium. Potency, µM (series often up to 59.4 µM), without a hit: at the top dose activity, negative = IMPase inhibition, most hits filed as inhibitors. actives 0.35% (n = 210,000); active means well fitted curve in the direction sought with a large enough effect; inconclusive means small, poorly fitted or top-dose-only effect, or another doubt; inactive means no such curve, though single readings can be large; an effect the other way counts as inactive or inconclusive;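 further: IP1 builds up when IMPase is blocked and the TR-FRET signal falls; potency means the concentration at half of the fitted maximal effect; plate controls were basal vehicle for no effect and high inhibitor control for full effect; nearly all actives have a fitted effect of over 50% in size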
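CHO cells stably expressing M1 receptor (2000/well) were cultured 16–30 h, then exposed to compounds with a small lithium addition for 30 min at 37C. IP1 was measured by TR-FRET competition; AC50 from Hill fits.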
ALDH1A1 inh: qHTS Assay for Inhibitors of Aldehyde Dehydrogenase 1 (ALDH1A1) | Aldehyde dehydrogenase 1A1 (Homo sapiens), P00352 | Purified ALDH1A1, NADH fluorescence, propionaldehyde substrate | Potency, µM (titrated, usually from 75.3 µM), for inactives: top-dose activity, negative = inhibition, hits mostly inhibitors | actives 7.3% (n = 220,000);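 further: potency means the concentration at half of the fitted maximal effect; plate controls were no enzyme wells and a reference inhibitor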
IMPase cell inh: qHTS Assay for Identifying the Cell-Membrane Permeable IMPase Inhibitors; Inositol monophosphatase 1 (Rattus norvegicus), P97697; CHO-M1 cells, IP1 accumulation, HTRF TR-FRET ratio; inhibition (IP1 accumulation), % at 46.1 µM; 120,000 tested, under 10 active; active means well fitted curve in the direction sought with a large enough effect in the signal ratio, not every such curve was filed as active; inconclusive means small, poorly fitted or top-dose-only effect, or a change in a side signal; inactive means no such curve, though single readings can be large or run the other way; the % refers to the signal ratio;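 further: cells stimulated with carbachol in lithium chloride buffer; plate controls were DMSO basal wells for no effect and reference inhibitor wells for full effect; higher means more IMPase inhibition seen as more IP1 and lower FRET ratio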
Target sequence (P97697 whole entry, looked up): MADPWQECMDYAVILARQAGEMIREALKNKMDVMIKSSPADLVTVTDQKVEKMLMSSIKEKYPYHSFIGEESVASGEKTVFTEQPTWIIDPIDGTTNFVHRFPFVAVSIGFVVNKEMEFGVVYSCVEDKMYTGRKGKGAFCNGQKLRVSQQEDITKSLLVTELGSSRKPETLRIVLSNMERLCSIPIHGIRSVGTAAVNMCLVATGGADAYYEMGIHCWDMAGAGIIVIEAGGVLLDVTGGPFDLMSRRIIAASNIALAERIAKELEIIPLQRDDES
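Cellular IMPase inhibition is scored as a rise in cytosolic IP1, detected by competitive TR-FRET between d2-labelled IP1 and a europium anti-IP1 antibody. M1-expressing CHO cells were stimulated with carbachol for 30 min at 37C, with lithium (50 mM LiCl) present in the buffer.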
ALOX12 inhib: qHTS Assay for Inhibitors of 12-hLO (12-human lipoxygenase). actives 0.12% (n = 150,000). purified 12-hLO, xylenol orange hydroperoxide absorbance. Potency, µM (doses to about 57.1 µM), for the others: at the highest dose activity change, negative = inhibition, hits mostly inhibitors. Polyunsaturated fatty acid lipoxygenase ALOX12 (Homo sapiens), P18054; active means well fitted curve in the direction sought with a large enough effect; inconclusive means small, poorly fitted or top-dose-only effect, or another doubt; inactive means no such curve, though single readings can be large; an effect the other way counts as inactive or inconclusive; further: potency means the concentration at half of the fitted maximal effect; nearly all actives have a fitted effect of over 55% in size
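Hydroperoxide formation by human 12-lipoxygenase from 40 uM arachidonic acid was followed colorimetrically via ferric-xylenol orange complex, using the 573/405 nm absorbance ratio. Enzyme concentration was 150 nM, with 30 min reaction at room temperature.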
PNC assembly inh: High Content Assay for Compounds that inhibit the Assembly of the Perinucleolar Compartment. PC3M PTB-GFP, PNC prevalence imaging, 16 h; active compounds read low. activity change (PNC), negative = inhibition, % at 10 µM. actives 3.1% (n = 140,000). AID 2417, 2010;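 active means readout at or below -70, meaning at least 70% loss of cells showing the perinucleolar compartment, a nuclear body marking cancer cells; inconclusive means readout between -30 and a set limit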;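 further: plate controls were DMSO wells for no effect and camptothecin positive control wells for full effect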
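Compounds are pinned in duplicate onto adhered PC3M cells stably expressing GFP-tagged PTB and incubated 16 h at 37 C. Cells are then fixed, nuclei stained with Hoechst, and PNC-positive cells counted.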
HPGD inh: qHTS Assay for Inhibitors of HPGD (15-Hydroxyprostaglandin Dehydrogenase) | 15-hydroxyprostaglandin dehydrogenase [NAD(+)] (Homo sapiens), P15428 | purified HPGD, NADH fluorescence kinetic, PGE2 substrate | Potency, µM, without a hit: top-dose activity change, negative = inhibition, usual class: inhibitors | actives 4.3% (n = 150,000) | AID 894, 2007; further: potency means the concentration at half of the fitted maximal effect
Target sequence (P15428 whole entry, looked up): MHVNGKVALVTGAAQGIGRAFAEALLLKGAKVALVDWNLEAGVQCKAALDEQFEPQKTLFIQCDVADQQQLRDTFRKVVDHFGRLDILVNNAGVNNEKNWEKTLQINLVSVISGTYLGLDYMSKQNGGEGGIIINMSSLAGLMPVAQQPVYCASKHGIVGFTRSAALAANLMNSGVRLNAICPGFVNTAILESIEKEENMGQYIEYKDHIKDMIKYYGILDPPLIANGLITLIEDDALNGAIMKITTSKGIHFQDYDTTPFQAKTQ
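NADH formation kinetics: reaction with 30 uM PGE2 and 1 mM NAD+ (final), 20 nM enzyme, Tris-HCl pH 8 with Tween 20, after 15 min compound preincubation at room temperature. Fluorescence change, last versus first of five reads.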
* marks the source's active call; other numbers are inactive results; u = inconclusive; x = no result shown; [ ] = remark or other dose. Unless noted, the call rests on the fitted dose curve; in most records, active means well fitted inhibition curve with a large enough effect (not every such curve was filed as active); inconclusive means small, poorly fitted or top-dose-only effect, or another doubt; inactive means no such curve, though single readings can be large or run the other way. Unless noted, on the % scale 0 is the no-effect control and ±100 the full control effect.

SMILES	IMPase Li inh	ALDH1A1 inh	IMPase cell inh	ALOX12 inhib	PNC assembly inh	HPGD inh
CC(C)(C)c1ccc(OCCOCCn2c(-c3ccc(Cl)cc3)nc3ccccc3c2=O)cc1	x	x	5	x	x	x
CCc1cccc(CC)c1NC(=S)N(CCN(C)C)C(C)c1cccnc1 (stereo unspecified)	-5%	10%	x	x	x	x
COc1ccc(S(=O)(=O)Nc2ccc(NC(C)=O)cc2)cc1Br	2%	-4%	x	x	x	x
CCOC(=O)c1c(NC(=O)Cn2cnc([N+](=O)[O-])n2)sc(C)c1C	-3%	32µM*	x	x	x	x
O=C(CC1N=C2c3ccccc3N=C(SCC(=O)Nc3cccc(Cl)c3)N2C1=O)NCc1cccs1 (stereo unspecified)	x	x	4	x	x	x
Cc1ccc(NC(=O)CCl)cc1S(=O)(=O)N1CCCCCC1	-1%	1.5µM*	x	x	x	x
Cc1ccc(Cl)cc1NC(=O)COC(=O)c1ccc(COc2ccc3c(C)cc(=O)oc3c2)cc1	-6%	u	x	-4%	-113*	u
O=C1c2cccc3c(Nc4ccccc4Cl)c([N+](=O)[O-])cc(c23)C(=O)N1CCO	18%[38.3 µM]	-6%	0	-17%	-10	1.4µM*
CCCn1c(N2CCN(CC(=O)NCc3cccs3)CC2)nc2ccccc21	3%	u	9	-7%	-87*	-10%
NS(=O)(=O)c1ccc(NC(=S)NCC2CCCO2)cc1 (stereo unspecified)	-2%	28µM*	x	-2%	53	u
Clc1ccccc1/C=C\c1ccnc2ccccc12	1%	u	x	-1%[11.4 µM]	x	u
COc1ccc2c3c([nH]c2c1)[C@H]1C[C@@H]2[C@@H](C[C@@H](O)[C@H](OC)[C@H]2C(=O)O)CN1CC3	3%	-11%[13.5 µM]	x	-2%[11.4 µM]	x	-8%
O=C(O)c1cccc(N2CCCC2=O)c1	5%[38.3 µM]	u	-5	-2%	25	20µM*
COc1ccc(C(=O)NCC(=O)OCC(=O)Nc2cc([N+](=O)[O-])ccc2F)cc1	1%	1.6µM*	x	x	x	x
CCCCCc1nnc(NC(=O)Cn2cnc3ccccc3c2=O)s1	-1%	1%	1	-1%	-111*	-5%
CCCCn1c(NCc2ccc(N(C)C)cc2)nc2ccccc21	x	14µM*	u	x	x	x
COc1cc(/C=C(/C#N)c2nc3ccccc3[nH]2)ccc1OCC(=O)Nc1ccccc1C(C)C	-10%[38.3 µM]	u	-2	-4%	-86*	u
CCCCNc1cc(F)nc(N)n1	-2%	6%	x	x	x	x
Cc1cc(O)c(C)c2c1CC[C@H]1[C@H](C)C(=O)O[C@H]21	3%	2%	x	x	x	-2%
O=C(Nc1ccc(Cl)cc1)NC1CCCC1Cc1ccco1 (stereo unspecified)	43%[38.3 µM]	13µM*	2	-23%	7	-18%
CO/N=C(\C)CCN1CCCCc2nc(C)c(C)cc21	x	10%[13.5 µM]	x	x	x	x
O=C(NCC1CCCO1)c1ccc2c(=O)n(Cc3ccco3)c(SCC(=O)N3CCCC3)nc2c1 (stereo unspecified)	-4%[38.3 µM]	u	1	4%	39	u
CCCC(C)c1nnc(NC(=O)C(=O)OCC)s1 (stereo unspecified)	7%	7.9µM*	x	x	x	x
[N-]=[N+]=Nc1nc2c(N)ncnc2n1C1OC(CO)C(O)C1O (stereo unspecified)	6%	3%	x	11%	x	-10%
Cc1nc(N2CCN(C(=O)c3ccco3)CC2)c2c3c(sc2n1)CCCC3	13%	40µM*	13	2%	71	16µM*
CCc1c(-c2n[nH]c(=S)n2Cc2ccccc2)csc1C	11%	10µM*	x	u	u	16µM*

Screens from PubChem BioAssay.
